Results reported in PubChem BioAssay (NCATS).
Records with an inconclusive call do not appear. A number with no mark means an inactive call. The source made the active and inactive calls. The call rests on the fitted dose curve; in most records, active means well fitted activation curve with a large enough effect; inconclusive means small, poorly fitted or top-dose-only effect; inactive means no such curve, though single readings can be large or run the other way.

Target: Cellular tumor antigen p53 (Homo sapiens) (UniProt P04637)
Assay: Primary qHTS for small molecule compounds that upregulate eGFP-tagged delta133p53alpha (in N-terminal) cells. (AID 2060322); further: nearly all actives have a fitted effect of over 75% in size;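 on activation: cells pre-induced with doxycycline then dosed without doxycycline; series mostly up to about 56 µM; 0% = DMSO vehicle and 100% = reference activator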
Details: NCI-H358 eGFP-delta133p53alpha fluorescence, 24 h; activation: hits give high values
How it was run: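 NCI-H358 cells pre-induced 24 h with 10 ng/ml doxycycline for eGFP-delta133p53alpha, plated dox-free and exposed 24 h at 37C to titrated compounds. Fixed, Hoechst-stained; gated GFP peak intensity by laser scanning cytometry, normalized to DMSO (0%) and 57.5 uM 5-azacytidine (100%).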
Potency means the concentration at half of the fitted maximal effect.

Sequence of Cellular tumor antigen p53 (Homo sapiens) (P04637 whole entry, looked up): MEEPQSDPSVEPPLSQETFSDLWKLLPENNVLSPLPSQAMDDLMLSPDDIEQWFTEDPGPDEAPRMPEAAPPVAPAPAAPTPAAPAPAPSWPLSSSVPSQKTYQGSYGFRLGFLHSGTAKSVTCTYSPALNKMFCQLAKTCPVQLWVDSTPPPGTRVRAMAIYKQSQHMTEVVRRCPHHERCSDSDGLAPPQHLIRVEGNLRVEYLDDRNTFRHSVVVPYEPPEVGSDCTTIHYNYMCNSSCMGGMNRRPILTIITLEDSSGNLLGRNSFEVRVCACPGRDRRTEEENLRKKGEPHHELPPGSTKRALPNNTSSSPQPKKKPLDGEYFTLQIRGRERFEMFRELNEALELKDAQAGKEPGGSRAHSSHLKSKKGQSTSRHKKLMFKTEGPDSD

Row | SMILES | Potency | activation
1 | CC(C)(O)C=CC(=O)[C@](C)(O)[C@H]1[C@H](O)C[C@]2(C)[C@@H]3CC=C4[C@@H](C=C(O)C(=O)C4(C)C)[C@]3(C)C(=O)C[C@@]12C | 34.3 µM (active) | 
2 | CCS(=O)(=O)C(C)(C)S(=O)(=O)CC |  | -5.86%
3 | CCCOC(=O)c1cncn1C(C)c1ccccc1 (stereo unspecified) |  | 17.5%
4 | CC(O)CN1CCN(CC(=O)[O-])CCN(CC(=O)[O-])CCN(CC(=O)[O-])CC1.[Gd+3] (stereo unspecified) |  | -12.6%
5 | NC1=NC(=O)C(c2ccccc2)O1 (stereo unspecified) |  | 0.565%
6 | Oc1cc(Cl)ccc1Oc1ccc(Cl)cc1Cl | 51.4 µM (active) | 
7 | CC(Cc1ccccc1)NCCCCl (stereo unspecified) |  | -27.6%
8 | COP(=S)(OC)Oc1ccc(Sc2ccc(OP(=S)(OC)OC)cc2)cc1 |  | -14.2%
9 | Cc1cccc(Cc2cnc[nH]2)c1C |  | -0.837%
10 | O=C1OC(c2ccc(O)c(S(=O)(=O)O)c2)(c2ccc(O)c(S(=O)(=O)O)c2)c2c(Br)c(Br)c(Br)c(Br)c21 |  | 25.4%
11 | CCN[C@@H](C)Cc1ccccc1 |  | -10.7%
12 | CN1C[C@@H](NS(=O)(=O)N(C)C)C[C@@H]2c3cccc4c3c(cn4C)C[C@H]21 |  | 14.1%
13 | COc1cc(CCN)cc(OC)c1OC |  | -6.21%
14 | CCC(=O)C(CCN(C)C)(c1ccccc1)c1ccccc1 | 13.8 µM (active) | 
15 | CC(C(O)c1ccccc1)N(C)C/C=C/c1ccccc1 (stereo unspecified) |  | -4.18%
16 | c1ccc2c(c1)sc1ccccc12 |  | -5.02%
